From PubChem
This is a sample that favours compounds with a hit; in the whole collection about 1.6% have one here.
gsp agonist: activates gsp, the McCune-Albright syndrome mutation. Potency, µM (doses to about 76.9 µM), for inactives: at the highest dose activation (cAMP increase), actives largely listed as activators. hit rate 0.13% among 340,000. gsp mutant cells, cAMP HTRF, 30 min. AID 624287; active means well fitted activation curve with a large enough effect; inconclusive means small, poorly fitted or top-dose-only effect, or another doubt; inactive means no such curve, though single readings can be large or run the other way; cell line not stated here;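 further: phosphodiesterase inhibitor Ro 20-1724 added with compounds to block cAMP breakdown; potency means the concentration at half of the fitted maximal effect; nearly all actives have a fitted effect of over 60% in size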
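Cells stably selected in G418 were plated at 2000/well, grown 16-24 hr, then given compounds in DMSO with the PDE inhibitor […] (300 uM solution added) for 30 min at 37C; cAMP was read by HTRF.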
FBPA coupling cs: inhibits coupling enzyme system, counter-screen for aldolase hits. coupling enzyme system counterscreen, AmpLite Red fluorescence. activity change, negative = inhibition, % at 58.2 µM, hits read low. hit rate 0.67% among 290,000; in the data active means activity change below about -30%; further: on the % scale 0 is the no-effect control and ±100 the full control effect
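First, compound is pin-transferred into glyceraldehyde-3-phosphate coupling-enzyme reagent at 57.5 uM final and held 10 min at RT. Next, substrate, coupling system and AmpLite Red are added. After 20 min RT, fluorescence (525/598 nm) is read.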
gsp antag: gsp mutant antagonism; gsp-mutant cells, cAMP HTRF, 30 min; Potency, µM (titrated, usually from 76.9 µM), without a hit: at the top dose activity change, negative = inhibition, usual class: inhibitors; hit rate 0.4% among 340,000; AID 624288; calls by dose curve; cell line not stated here;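 further: intracellular cAMP measured with PDE inhibitor Ro 20-1724 present during compound exposure; potency means the concentration at half of the fitted maximal effect; on the % scale 0 is the no-effect control and ±100 the full control effect; nearly all actives have a fitted effect of over 65% in size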
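G418-selected cells were plated in DMEM/10% FBS for 16-24 h at 37C, then treated with compounds plus the PDE inhibitor […] (300 uM solution added) for 30 min at 37C. Intracellular cAMP was measured by HTRF after 30 min lysis at room temperature.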
Giardia kill: kills Giardia lamblia; Giardia lamblia trophozoite viability; activity change, % at 7.66 µM, hits read low; hit rate 0.15% among 340,000; AID 540267; in the data active means activity change below about -80%; inconclusive means between about -30% and that limit;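 further: parasites exposed to compound for two days anaerobically before the ATP read; on the % scale 0 is the no-effect control and ±100 the full control effect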
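Viability, read as ATP luminescence: trophozoites at 100 cells/well, compound added, 48 hrs anaerobic at 37 deg C, then 15-30 min room-temperature development before reading.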
RXFP1 antag: RXFP1 (human) relaxin receptor antagonism; hit rate 0.59% among 350,000; activity change, negative = inhibition, % at 57.5 µM; Q9HBX9; HEK293-RXFP1, relaxin-stimulated cAMP HTRF, 30 min; stronger effect = lower value; AID 1259400;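 active means activity change of -60% or lower, but not beyond a set lower limit; inconclusive means change between -60% and -40%, or beyond the set limit; inactive means change above -40%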; further: on the % scale 0 is the no-effect control and ±100 the full control effect
Target sequence (Q9HBX9 whole entry, looked up): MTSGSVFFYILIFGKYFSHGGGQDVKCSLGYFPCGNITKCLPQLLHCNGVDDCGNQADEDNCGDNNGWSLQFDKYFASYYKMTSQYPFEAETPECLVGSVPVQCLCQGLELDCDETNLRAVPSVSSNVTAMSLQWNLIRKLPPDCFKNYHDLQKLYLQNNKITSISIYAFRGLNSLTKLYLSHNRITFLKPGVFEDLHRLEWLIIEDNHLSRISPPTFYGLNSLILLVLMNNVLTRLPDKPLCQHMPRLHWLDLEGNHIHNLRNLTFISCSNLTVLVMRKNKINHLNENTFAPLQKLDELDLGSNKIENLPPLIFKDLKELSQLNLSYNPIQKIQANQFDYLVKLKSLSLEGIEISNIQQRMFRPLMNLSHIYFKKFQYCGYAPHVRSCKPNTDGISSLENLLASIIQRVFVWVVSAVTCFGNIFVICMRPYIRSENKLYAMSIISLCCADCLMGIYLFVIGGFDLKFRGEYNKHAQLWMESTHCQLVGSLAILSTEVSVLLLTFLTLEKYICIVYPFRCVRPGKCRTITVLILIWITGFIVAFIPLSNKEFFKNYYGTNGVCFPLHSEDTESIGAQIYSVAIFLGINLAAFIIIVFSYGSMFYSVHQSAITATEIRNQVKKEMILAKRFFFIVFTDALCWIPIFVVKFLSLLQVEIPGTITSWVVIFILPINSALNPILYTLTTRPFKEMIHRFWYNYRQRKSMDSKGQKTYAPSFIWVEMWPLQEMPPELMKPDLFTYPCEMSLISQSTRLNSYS
RXFP1 agonist: RXFP1 (human) receptor agonism. Q9HBX9. HEK293T-RXFP1 cAMP TR-FRET, 30 min; response scale: percent of porcine relaxin response, buffer zero. Potency, µM (doses to about 57.5 µM), inactives show top-dose activation, hits mostly activators. hit rate 0.3% among 370,000. AID 2676; active means well fitted activation curve with a large enough effect; inconclusive means small, poorly fitted or top-dose-only effect; further: potency means the concentration at half of the fitted maximal effect; on the % scale 0 is the no-effect control and ±100 the full control effect; nearly all actives have a fitted effect of over 60% in size
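HEK293 cells stably expressing RXFP1, treated 30 min at 37C with compounds plus PDE4 inhibitor Ro 20174; cAMP measured by HTRF TR-FRET. Normalized to buffer and 29 nM porcine relaxin; EC50 by Hill fit.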
* marks the source's active call; other numbers are inactive results; u = inconclusive; x = no result shown; ! = repeats disagree; [ ] = another dose, or the depositor's remark.

SMILES	gsp agonist	FBPA coupling cs	gsp antag	Giardia kill	RXFP1 antag	RXFP1 agonist
CC(=O)C1C(c2ccc([N+](=O)[O-])cc2)c2c(noc2C)CC1(C)O (stereo not given)	-3%[15.4 µM]	3	7%	-4	-6	1%
Cc1cc(O)ccc1N/C=C1\CCCC1=O	4%	-44*	-15%	6	-3	-3%
O=c1cc(-c2ccc(O)cc2)oc2cc(OC3OC(CO)C(O)C(O)C3O)c(C3OC(CO)C(O)C(O)C3O)c(O)c12 (stereo not given)	x	2	x	x	x	x
OC1C2COC(O2)[C@H](O)C1O (stereo not given in full)	x	2	x	x	x	x
CCc1nc(SCC(=O)Nc2nnc(CC(C)C)s2)n[nH]1	-21%	3	-9%	1	13	0%
CC1(C)OC(=O)Nc2ccc(Br)cc21	x	x	x	x	10	x
Cn1c2ccccc2c2cc(/C=N/NC(=O)c3cc(O)cc(O)c3)ccc21	-31%	3	-2%	-1	-25	4%
O=C(Cc1ccc(Cl)cc1)Nc1ncc([N+](=O)[O-])s1	-20%[15.4 µM]	1	-19%	-91*	-11	-1%
COc1ccc(-c2nn3c(-c4cc(-c5ccccc5)n[nH]4)nnc3s2)cc1	x	x	x	13	x	x
COc1ccc(CSc2ccc(S(=O)(=O)N3CCCC3)cn2)cc1F	1%	x	x	x	-2	x
CCN1c2ccccc2-c2nc(SCC(=O)Nc3c(C)cc(C)cc3C)ncc2S1(=O)=O	x	x	x	x	-7	7%
CC(C)c1nnc(NC(=O)CCC2CCCCC2)s1	-56%	-1	3%	-22	3	-1%
Cn1c(=O)c2[nH]c(COc3ccccc3)nc2n(C)c1=O	3.2µM*	x	3%	0	-4	x
CCOC(=O)c1c(NC(=O)CSc2nc(C)cc(C)c2C#N)sc(C(C)=O)c1C	-29%	1	6%	3	-9	18µM*
Cc1noc(C)c1-c1ccc2ncnc(NCc3ccc(C(F)(F)F)o3)c2c1	x	3	x	x	x	x
CC(=O)NC12CC3CC(C1)CC(C(=O)NCc1ccc(C)cc1)(C3)C2	-4%	1	7%	2	-68*	-1%
Cc1ccc(C(=O)Nc2nc(-c3ccco3)c(-c3ccco3)s2)o1	7%	x	u	-6	-81*	-3%
NS(=O)(=O)c1ccc(CCNC(=O)C2CCN(c3ncnc4c3nc3n4CCCCC3)CC2)cc1	u	-3	1%	-1	15	16µM*
O=C(O)c1c(C(=O)O)c2ccccc2[nH]c1=O	x	-33*	x	x	x	x
O=C(Nc1cccc(Cl)c1)Nc1cc(S(=O)(=O)N2CCCCC2)ccc1Cl	13%	1	25µM*	-15	-16	0%
COc1cc(-c2ccc(N=Nc3ccc4c(S(=O)(=O)O)cc(S(=O)(=O)O)c(N)c4c3O)c(OC)c2)ccc1N=Nc1ccc2c(S(=O)(=O)O)cc(S(=O)(=O)O)c(N)c2c1O	x	-57*	x	x	x	x
CCC(C)Sc1cc(-c2nc3cc(C)ccn3c2NC2CCCCC2)ccc1OC (stereo not given)	u	x	32µM*	25	x	x
COC(=O)c1cc(CSc2nc3ccccc3c(=O)n2C)oc1C	-16%	0	35µM*	-17	8	6%
Cc1ccc(Cl)cc1N1CCN(C(=O)Cn2ccc3ccccc3c2=O)CC1	-6%	1	25µM*	14	-11	2%
O=C(O)c1ccccc1-c1noc(-c2ccccc2F)n1	x	x	x	x	x	0%
SMILES	gsp agonist	FBPA coupling cs	gsp antag	Giardia kill	RXFP1 antag	RXFP1 agonist
CCOCc1cnc(C)nc1NCC(=O)c1c(C)[nH]c2ccc(OC)cc12	7%	-49*	2%	-6	-11	-3%
COC(=O)CCCC1=CC2=CC(=O)C(C)(OC(=O)c3cccs3)C(=O)C2=CN1CCc1c[nH]c2ccccc12 (stereo not given)	x	-36*!	3%	-6	x	0%
O=[N+]([O-])c1cc(Cl)ccc1N1CCN(c2cccc(C(F)(F)F)c2)CC1	-11%[15.4 µM]	0	3%	-12	-4	3%
CCOC(=O)COc1nc(-c2ccco2)cc(-c2ccco2)c1C#N	4%[15.4 µM]	7	-22%	10	-20	-4%
Cc1ccccc1OCC(=O)NCC(=O)OC(c1ccccc1)c1ccccc1	x	x	x	-28	x	x
COC1=C(Nc2ccccc2)C(=O)c2ccccc2C1=O	12%[15.4 µM]	-33*	-6%	-2	-3	2%
CCOc1ccc(-n2c(C)cc(/C=C3/C(=N)N4C(=NC3=O)SN=C4S(C)(=O)=O)c2C)cc1	-16%	8	32µM*	9	-6	0%
COC(=O)CCCC1=CC2=CC(=O)C(C)(OC(=O)c3cccs3)C(=O)C2=CN1C1CCCC1 (stereo not given)	x	-43*	-8%	4	x	0%
Cc1ccc(C2N=C(Nc3nc4ccccc4o3)NC3=C2C(=O)CC(C)(C)C3)cc1 (stereo not given)	x	x	x	-1	x	x
Cc1nc2cc(NC(=O)c3ccc(S(=O)(=O)N(C)c4ccccc4)cc3)ccc2o1	2%[15.4 µM]	0	32µM*	7	-29	-1%
COc1ccccc1C(=O)Nc1c[nH]c(=O)[nH]c1=O	-6%	1	-15%	-3	-1	2%
OCCn1c(-c2ccc(F)cc2)csc1=Nc1ccccc1	15%	0	3%	-15	15	1%
COc1ccc(CCNC(=O)c2ccc3c(c2)N(Cc2ccc(F)cc2)CCS3)c(OC)c1	7.1µM*	x	-15%	1	26	20%
O=C1C(C=Nc2ccccc2O)=C(O)c2ccccc21	4%	0	-3%	0	2	1%
COc1ccc(OC)c(-c2nc(C(=O)NCC3CCCO3)cc3c2[nH]c2ccccc23)c1 (stereo not given)	x	-1	u	-15	x	0%
CNC(=O)[C@H]1O[C@@H](n2cnc3c(NCc4cccc(I)c4)ncnc32)[C@H](O)[C@@H]1O	x	x	-1%	-17	x	16µM*
O=C(NN1C(=O)c2ccccc2NC1c1ccc([N+](=O)[O-])o1)c1ccc([N+](=O)[O-])cc1 (stereo not given)	1.8µM*	-8	29%	u	23	2.8µM*
CCCc1nc(SCC(=O)c2ccccc2)c2c(=O)n(C)c(=O)n(C)c2n1	-52%	-14	35µM*	-8	-23	3%
CC(=O)Nc1ccc(S(=O)(=O)NC2=C(N3CCN(C)CC3)C(=O)c3ccccc3C2=O)cc1	-6%	-52*	4%	4	1	-3%
Cc1ccc(CNC(=O)COc2ccc(C(=O)c3ccc(F)cc3)cc2)cc1	11%[15.4 µM]	-2	15%	0	-4	0%
CC(=O)C1=C(C)OC(N)=C(C#N)C1c1cccnc1 (stereo not given)	-32%	-33*	0%	-5	13	-1%
CCc1ccc(OC(C)c2nc(-c3ccc(-n4cccc4)cc3)no2)cc1 (stereo not given)	x	x	x	x	-5	1%
O=C(c1cccs1)[C@@H]1[C@@H]2C(=O)N(Cc3ccc4c(c3)OCO4)C(=O)[C@@H]2C2c3ccccc3C=CN21 (stereo not given in full)	x	-38*	x	x	x	0%
CCOC(=O)N1CCN(C(=O)c2oc3ccc(S(=O)(=O)N4CC(C)CC(C)C4)cc3c2C)CC1 (stereo not given)	3%	2	35µM*	-19	2	0%
